STK33 kin inh – inhibitors of human STK33 kinase; ADP-Glo luminescence, MBP substrate; 27,000 tested, 0.44% active; inhibition, % at 12.5 µM; Q9BYT3; AID 2322; in the data active = inhibition above about 20%; inconclusive = no clear call, values can overlap the other calls
Target sequence (Q9BYT3 whole entry, looked up): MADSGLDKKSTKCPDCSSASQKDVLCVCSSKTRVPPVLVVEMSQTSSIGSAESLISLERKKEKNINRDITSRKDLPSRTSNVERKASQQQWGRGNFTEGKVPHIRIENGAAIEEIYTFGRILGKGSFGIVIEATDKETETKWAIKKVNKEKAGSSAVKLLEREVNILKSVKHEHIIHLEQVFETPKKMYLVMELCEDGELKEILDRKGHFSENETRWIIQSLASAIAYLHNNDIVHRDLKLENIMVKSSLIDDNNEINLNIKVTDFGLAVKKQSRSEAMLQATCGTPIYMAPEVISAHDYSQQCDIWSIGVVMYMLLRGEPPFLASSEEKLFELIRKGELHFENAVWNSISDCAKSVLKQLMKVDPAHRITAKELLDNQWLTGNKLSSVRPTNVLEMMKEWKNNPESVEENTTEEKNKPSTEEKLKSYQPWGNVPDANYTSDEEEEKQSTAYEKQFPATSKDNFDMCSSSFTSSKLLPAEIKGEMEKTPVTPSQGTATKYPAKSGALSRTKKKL
PD-1 reversal – reversal of PD-1 mediated T-cell inhibition; primary human CD4 T cells, PD-L1 beads, CellTiter-Glo 96 h; activation, % (no concentration beside the values); 29,000 tested, under 10 active; call rule not given here;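 also: 0% = median vehicle wells and 100% = positive control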
NOMO-1 viab – STK33 inhibitor candidate reducing NOMO-1 cell viability; NOMO-1 AML viability, CellTiter-Glo luminescence, 72 h; inhibition, % (concentration not given with the values); 37,000 tested, 7.5% active; AID 2330; in the data active = inhibition above about 80%; inconclusive = no clear call, values can overlap the other calls
* hit, by the source's call; ? = inconclusive; · = not tested or not shown. Only a selection was taken, and hits are over-represented in it overall.

SMILES | STK33 kin inh | PD-1 reversal | NOMO-1 viab
O=C(O)CCC(=O)Cc1ccccc1 | -2 | 4 | 3
C[C@@H]1CN([C@H](C)CO)C(=O)Cc2cc(N(C)C)ccc2O[C@@H]1CN(C)Cc1ccc(Cl)c(Cl)c1 | -4 | -2 | 99*
CCOc1ccc(-n2nc3ccc(NC(=O)COc4ccccc4Cl)cc3n2)cc1 | 2 | -1 | 58
C[C@@H]1CN([C@@H](C)CO)C(=O)c2cc(NS(=O)(=O)c3ccccc3)ccc2O[C@@H]1CN(C)Cc1ccc(C(F)(F)F)cc1 | 0 | 3 | 3
COc1cc(-c2c(C#N)c(SCC#N)nc(N)c2C(=O)OC(C)C)cc(OC)c1OC | · | 0 | 2
NC(=O)[C@@H]1[C@H]2C(=O)O[C@H](c3ccccc3)[C@H](c3ccccc3)N2[C@H](c2ccc(OCCO)cc2)[C@@]12C(=O)Nc1ccc(C#CC3=CCCCC3)cc12 | 9 | · | ·
O=C(CCCCc1ccc(O)cc1)CCc1ccc(O)cc1 | 1 | -1 | 104*
C[C@H](CO)N1C[C@H](C)[C@@H](CN(C)Cc2ccc(C(=O)O)cc2)Oc2c(NC(=O)Nc3ccc(F)cc3)cccc2C1=O | 2 | · | 3
C[C@H](CO)N1C[C@H](C)[C@H](CN(C)Cc2ccc(-c3ccccc3)cc2)Oc2c(NC(=O)c3nc4ccccc4s3)cccc2C1=O | · | -2 | ?
COc1cc(OC)c(NC(=O)COc2ccc([N+](=O)[O-])cc2)cc1Cl | 3 | 0 | -12
CC(C)(C)c1ccccc1OCC(=O)Nc1cccc2ccccc12 | · | -1 | 92*
C[C@@H]1CN([C@@H](C)CO)C(=O)c2cc(NC(=O)Nc3ccccc3)ccc2O[C@@H]1CN(C)Cc1ccc(Cl)c(Cl)c1 | · | 0 | 112*
COc1ccc(NC(=O)Nc2ccc3c(c2)C(=O)N([C@H](C)CO)C[C@@H](C)[C@@H](CN(C)Cc2ccc(C(F)(F)F)cc2)O3)cc1 | 1 | 1 | 19
O=C(CSc1nc2ccccc2s1)NO | 4 | 1 | 21
Cc1ccc(C(=O)Nc2cccc(NC(=O)COc3ccc(Br)cc3)c2)cc1 | 6 | 3 | 18
CC(C)Oc1cccc(-c2cc(C(=O)NCc3ccco3)c3ccccc3n2)c1 | -1 | · | 47
O=C(O)[C@H]1O[C@@H](Oc2c(-c3ccccc3)cc(O)c(-c3ccccc3)c2O)[C@H](O)[C@@H](O)[C@@H]1O | 0 | 1 | 8
C[C@H](CO)N1C[C@H](C)[C@H](CN(C)Cc2ccccc2)Oc2ccc(NS(=O)(=O)c3ccc(Cl)cc3)cc2CC1=O | 2 | 0 | ?
C[C@H](CO)N1C[C@H](C)[C@@H](CN(C)Cc2ccc(Oc3ccccc3)cc2)Oc2ccc(NC(=O)Nc3ccc(C(F)(F)F)cc3)cc2C1=O | · | · | 128*
O=C(CSc1nc2cc3ccccc3cc2[nH]1)Nc1ccccc1Cl | 3 | · | 108*
COc1ccc(OC(C)C(=O)Nc2cc(C)c(Cl)cc2OC)cc1 (stereo unspecified) | 1 | 1 | 44
c1ccc2cc3c(Nc4ccc(N5CCOCC5)cc4)ccnc3cc2c1 | · | -1 | 136*
COc1cccc(NC(=O)CSc2nnc(-c3cccc(C)c3)n2-c2ccccc2)c1 | 5 | -3 | -7
C[C@@H]1CN([C@H](C)CO)C(=O)Cc2cc(NC(=O)CCCCCC(=O)Nc3ccccc3N)ccc2O[C@H]1CN(C)CC1CC1 | · | -1 | 51
CCOC(=O)C1=C(CSc2ccc(Cl)cc2)NC(=O)NC1c1cc(C)ccc1C (stereo unspecified) | · | 1 | 115*
SMILES | STK33 kin inh | PD-1 reversal | NOMO-1 viab
CCN(CC)c1ccc2cc(C(=O)Nc3ccccc3)c(=N)oc2c1 | · | 1 | 15
CC(C)(C)OC(=O)CC[C@]12N=C(c3ccc(OCCCO)cc3)O[C@H]1c1ccccc1CN(CCS(=O)(=O)c1ccccc1)C2=O | 9 | · | ·
O=C(O)c1ccccc1Nc1nc(N2CCOCC2)nc(N2CCOCC2)n1 | 1 | 0 | 11
COC(=O)/C=C1/NCC(OC(=O)c2ccc(C(C)(C)C)cc2)CNC1=O (stereo unspecified) | · | 0 | 51
O=[N+]([O-])c1cccc(NC(=S)NCc2cn(-c3ccccc3)nc2-c2ccccc2)c1 | 1 | 0 | 97*
CCCCC/C=C/C(=O)CCc1ccc(O)c(OC)c1 | -1 | 0 | 118*
COC(=O)c1cccc(NC(=O)CSc2nc(C)cc(-c3ccccc3)n2)c1 | 0 | -4 | 45
C[C@@H]1O[C@@H](O[C@H]2[C@H](O[C@H]3CC[C@@]4(C)C(CC[C@]5(C)C4CC=C4[C@@H]6CC(C)(C)CC[C@]6(C(=O)O[C@@H]6O[C@H](CO[C@@H]7O[C@H](CO)[C@@H](O)[C@H](O)[C@H]7O)[C@@H](O)[C@H](O)[C@H]6O)CC[C@]45C)[C@]3(C)CO)OC[C@H](O)[C@@H]2O)[C@H](O)[C@H](O)[C@H]1O (stereo partly specified) | -2 | 0 | 28
O=C(CSc1nnnn1-c1ccc(F)cc1F)Nc1ccc2c(c1)OCCO2 | 0 | 0 | 5
COc1ccc2c(c1OC)C(=O)N1c3ccccc3N=C(c3ccc(Br)cc3)CC21 (stereo unspecified) | · | -2 | 34
CC1OC(OC2C(CO)OC(OC(=O)[C@]34CCC(C)(C)CC3C3=CCC5[C@@]6(C)CC[C@H](OC7OC(C)C(OC8OCC(O)(COC9OCC(O)C(OC%10OCC(OC%11OCC(O)(CO)C%11O)C(O)C%10O)C9O)C8O)C(O)C7O)C(C)(C)C6CC[C@@]5(C)[C@]3(C)CC4)C(O)C2O)C(O)C(O)C1O (stereo partly specified) | -10 | -3 | 100*
COc1ccc(CN2C(=O)C(O)(CC(=O)c3c(C)n[nH]c3C)c3ccccc32)cc1OC (stereo unspecified) | -4 | -1 | 29
C[C@@H]1CN([C@@H](C)CO)C(=O)c2cccc(NC(=O)NC3CCCCC3)c2O[C@@H]1CN(C)C(=O)Nc1ccc(C(F)(F)F)cc1 | · | -5 | 94*
C/C1=C/CC(=O)C(C)C[C@H]2OC(=O)[C@H](C)C2[C@@H](O)C1 (stereo partly specified) | -3 | 2 | -10
C[C@]12CC[C@@H]3c4ccc(O)cc4CC[C@H]3[C@@H]1C[C@@H](O)[C@@H]2O | 3 | · | -4
CCCn1nnc(NC(=O)COc2ccc(C)cc2C)n1 | -8 | 3 | -4
COc1ccccc1CCNC(=O)c1cc(-c2ccc(C)o2)nc2ccccc12 | -1 | · | 25
C=C1C(=O)O[C@H]2C1C[C@@H](OC(C)=O)[C@@]1(C)[C@@H](OC(C)=O)C[C@@H](OC(C)=O)C(=C)[C@H]21 (stereo partly specified) | -1 | -13 | 120*
COc1ccc(-c2cc(=O)c3c(O)cc(O)cc3o2)cc1 | 25* | · | -4
C[C@@H]1CN([C@H](C)CO)C(=O)c2cc(NC(=O)Nc3ccccc3)ccc2O[C@@H]1CN(C)Cc1ccc(C(F)(F)F)cc1 | -2 | 1 | 58
Cc1cc(C)cc(OCC(=O)Nc2cc(-c3nc4cc(Cl)ccc4o3)ccc2C)c1 | -1 | · | 41
COc1cc2oc(-c3ccccc3)cc(=O)c2c(O)c1OC | 9 | 0 | -3
CC1(C)CC[C@]2(C(=O)O)CC[C@]3(C)C(=CCC4[C@@]5(C)CC[C@H](O[C@@H]6OC[C@H](O)[C@H](O)[C@H]6O)[C@@](C)(CO)C5CC[C@]43C)C2C1 (stereo partly specified) | -8 | -8 | 120*
CCOC(=O)c1cc(NC(=O)CSc2nc3ccccc3[nH]2)ccc1Cl | -1 | -2 | 100*
O=C(NC1CCCCC1)c1c(NC(=O)c2cc(-c3cccnc3)nc3ccccc23)sc2c1CCC2 | 6 | · | 35
CN(CC(=O)C1=C(c2ccc(Br)cc2)C(=O)c2ccccc2C1=O)c1ccccc1 | · | -5 | 126*
CC1OC(OCC2OC(O[C@H]3CC[C@@]4(C)C(CC[C@@]5(C)C6=C(CCC45)C4CC(C)(C)CC[C@]4(C(=O)OC4OC(CO)C(O)C(O)C4O)CC6)C3(C)C)C(O)C(O)C2O)C(O)C(O)C1O (stereo partly specified) | -6 | · | ·
O=C(/C=C/c1ccccc1)O[C@@H]1C[C@@](O)(C(=O)O)C[C@@H](O)[C@@H]1O | -3 | 2 | 16
C[C@@H]1CN([C@@H](C)CO)C(=O)Cc2cc(NC(=O)Nc3ccc(C(F)(F)F)cc3)ccc2O[C@@H]1CN(C)S(=O)(=O)c1cccs1 | 1 | -8 | 111*
